In PubChem BioAssay AID1159580 (chemical genetic matrix, 2015):
Hit rate of the full screen: of about 5,500 compounds, about 2,000 (36%) were called active. Roughly 18% stayed inconclusive and do not appear here. No stated cut-off is given here; in the data, active means normalized growth mostly below about 0.91 (no sharp cut-off); inconclusive means no clear call, values can overlap the other calls; inactive means mostly above about 0.92. The list shows a part of the results.

Assay: chemical genetic growth profiling, strain panel (AID 1159580);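 further: tested at 20 µM; growth read once vehicle control cultures reached saturation at 30 °C; 1 = growth at the plate median or of vehicle wells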
Conditions: growth OD

Measured: normalized growth

C[C@]12CCC(=O)C=C1CCC1C2[C@@H](O)C[C@@]2(C)C1CC[C@]2(O)C(=O)CO (stereo partly drawn)
inactive: S. cerevisiae deletion strains, locus YJR075W, strain HOC1, stronger effect = lower value 1.01 | S. cerevisiae deletion strains, locus YKL009W, strain mrt4, stronger effect = lower value 0.992 | S. cerevisiae deletion strains, locus YKL068W, stronger effect = lower value 1.01 | S. cerevisiae deletion strains, locus YKL085W, strain MDH1 (second series), stronger effect = lower value 0.998 | S. cerevisiae deletion strains, locus YKL085W, strain MDH1, stronger effect = lower value 0.998 | S. cerevisiae deletion strains, locus YKL160W, strain elf1, stronger effect = lower value 0.955 | S. cerevisiae deletion strains, locus YKR001C, strain vps1, stronger effect = lower value 0.971 | S. cerevisiae deletion strains, locus YKR026C, strain gcn3, stronger effect = lower value 0.993 | S. cerevisiae deletion strains, locus YKR091W, strain srl3, stronger effect = lower value 0.999 | S. cerevisiae deletion strains, locus YLL001W, strain dnm1, stronger effect = lower value 0.994 | S. cerevisiae deletion strains, locus YLL026W, stronger effect = lower value 0.982 | S. cerevisiae deletion strains, locus YLL041C, strain sdh2, stronger effect = lower value 0.99 | S. cerevisiae deletion strains, locus YLR027C, strain aat2, stronger effect = lower value 1 | S. cerevisiae deletion strains, locus YLR039C, strain RIC1, stronger effect = lower value 1.05 | S. cerevisiae deletion strains, locus YLR058C, strain SHM2, stronger effect = lower value 1.02 | S. cerevisiae deletion strains, locus YLR102C, strain apc9, stronger effect = lower value 0.993 | S. cerevisiae deletion strains, locus YLR113W, strain HOG1, stronger effect = lower value 0.99 | S. cerevisiae deletion strains, locus YLR221C, strain rsa3, stronger effect = lower value 0.985 | S. cerevisiae deletion strains, locus YLR258W, strain gsy2, stronger effect = lower value 0.971 | S. cerevisiae deletion strains, locus YLR262C, strain YPT6 (second series), stronger effect = lower value 1 | S. cerevisiae deletion strains, locus YLR262C, strain YPT6, stronger effect = lower value 1.08 | S. cerevisiae deletion strains, locus YLR268W, strain sec22, stronger effect = lower value 0.977 | S. cerevisiae deletion strains, locus YLR320W, strain mms22, stronger effect = lower value 0.986 | S. cerevisiae deletion strains, locus YLR330W, strain CHS5, stronger effect = lower value 1.01 | S. cerevisiae deletion strains, locus YLR342W, strain FKS1 (second series), stronger effect = lower value 1.01 | S. cerevisiae deletion strains, locus YLR342W, strain FKS1, stronger effect = lower value 0.999 | S. cerevisiae deletion strains, locus YLR357W, strain rsc2, stronger effect = lower value 0.957 | S. cerevisiae deletion strains, locus YLR370C, strain arc18, stronger effect = lower value 1 | S. cerevisiae deletion strains, locus YLR371W, strain rom2, stronger effect = lower value 0.971 | S. cerevisiae deletion strains, locus YLR384C, strain iki3, stronger effect = lower value 0.998 | S. cerevisiae deletion strains, locus YLR418C, strain cdc73, stronger effect = lower value 1.01 | S. cerevisiae deletion strains, locus YML016C, strain PPZ1, stronger effect = lower value 1.02 | S. cerevisiae deletion strains, locus YML032C, strain rad52, stronger effect = lower value 1.01 | S. cerevisiae deletion strains, locus YML120C, strain ndi1, stronger effect = lower value 1.01 | S. cerevisiae deletion strains, locus YML124C, strain tub3, stronger effect = lower value 0.994 | S. cerevisiae deletion strains, locus YMR058W, strain fet3, stronger effect = lower value 1.01 | S. cerevisiae deletion strains, locus YMR078C, strain ctf18, stronger effect = lower value 0.998 | S. cerevisiae deletion strains, locus YMR125W, strain sto1, stronger effect = lower value 0.96 | S. cerevisiae deletion strains, locus YMR129W, stronger effect = lower value 0.993 | S. cerevisiae deletion strains, locus YMR205C, strain PFK2, stronger effect = lower value 0.967 | S. cerevisiae deletion strains, locus YMR223W, strain ubp8, stronger effect = lower value 0.993 | S. cerevisiae deletion strains, locus YMR231W, strain pep5, stronger effect = lower value 1 | S. cerevisiae deletion strains, locus YMR263W, strain SAP30, stronger effect = lower value 1.02 | S. cerevisiae deletion strains, locus YMR307W, strain GAS1, stronger effect = lower value 1.04 | S. cerevisiae deletion strains, locus YNL067W, strain RPL9B, stronger effect = lower value 1.02 | S. cerevisiae deletion strains, locus YNL071W, strain lat1, stronger effect = lower value 1.01 | S. cerevisiae deletion strains, locus YNL153C, strain GIM3, stronger effect = lower value 1.03 | S. cerevisiae deletion strains, locus YNL183C, strain NPR1, stronger effect = lower value 0.939 | S. cerevisiae deletion strains, locus YNL209W, strain ssb2, stronger effect = lower value 0.99 | S. cerevisiae deletion strains, locus YNL233W, strain BNI4, stronger effect = lower value 1.02 | S. cerevisiae deletion strains, locus YNL248C, strain rpa49, stronger effect = lower value 0.989 | S. cerevisiae deletion strains, locus YNL250W, strain rad50, stronger effect = lower value 1.01 | S. cerevisiae deletion strains, locus YNL271C, strain bni1, stronger effect = lower value 0.995 | S. cerevisiae deletion strains, locus YNL298W, strain CLA4, stronger effect = lower value 1.01 | S. cerevisiae deletion strains, locus YNL307C, strain MCK1, stronger effect = lower value 0.995 | S. cerevisiae deletion strains, locus YNL322C, strain KRE1 (second series), stronger effect = lower value 0.969 | S. cerevisiae deletion strains, locus YNL322C, strain KRE1, stronger effect = lower value 1.01 | S. cerevisiae deletion strains, locus YNR049C, strain mso1, stronger effect = lower value 0.999 | S. cerevisiae deletion strains, locus YNR052C, strain pop2, stronger effect = lower value 0.999 | S. cerevisiae deletion strains, locus YOL012C, strain htz1 0.617 | S. cerevisiae deletion strains, locus YOL147C, strain pex11, stronger effect = lower value 1.02 | S. cerevisiae deletion strains, locus YOR001W, strain rrp6, stronger effect = lower value 1.01 | S. cerevisiae deletion strains, locus YOR061W, strain CKA2, stronger effect = lower value 1.02 | S. cerevisiae deletion strains, locus YOR069W, strain VPS5, stronger effect = lower value 1.01 | S. cerevisiae deletion strains, locus YOR070C, strain gyp1, stronger effect = lower value 0.966 | S. cerevisiae deletion strains, locus YOR080W, strain dia2, stronger effect = lower value 1.01 | S. cerevisiae deletion strains, locus YOR083W, strain WHI5, stronger effect = lower value 0.945 | S. cerevisiae deletion strains, locus YOR106W, strain vam3, stronger effect = lower value 0.971 | S. cerevisiae deletion strains, locus YOR136W, strain idh2, stronger effect = lower value 0.985 | S. cerevisiae deletion strains, locus YOR144C, strain elg1, stronger effect = lower value 0.995 | S. cerevisiae deletion strains, locus YOR184W, strain ser1, stronger effect = lower value 0.993 | S. cerevisiae deletion strains, locus YOR231W, strain MKK1, stronger effect = lower value 0.99 | S. cerevisiae deletion strains, locus YOR265W, strain rbl2, stronger effect = lower value 0.985 | S. cerevisiae deletion strains, locus YOR270C, strain vph1, stronger effect = lower value 0.996 | S. cerevisiae deletion strains, locus YOR290C, strain snf2, stronger effect = lower value 0.983 | S. cerevisiae deletion strains, locus YOR316C, strain cot1, stronger effect = lower value 0.994 | S. cerevisiae deletion strains, locus YPL051W, strain arl3, stronger effect = lower value 0.927 | S. cerevisiae deletion strains, locus YPL055C, strain LGE1, stronger effect = lower value 1.02 | S. cerevisiae deletion strains, locus YPL078C, strain atp4, stronger effect = lower value 0.97 | S. cerevisiae deletion strains, locus YPL106C, strain sse1, stronger effect = lower value 0.926 | S. cerevisiae deletion strains, locus YPL240C, strain hsp82, stronger effect = lower value 0.992 | S. cerevisiae deletion strains, locus YPL256C, strain CLN2, stronger effect = lower value 0.949 | S. cerevisiae deletion strains, locus YPR119W, strain clb2, stronger effect = lower value 0.99 | S. cerevisiae deletion strains, locus YPR141C, strain kar3, stronger effect = lower value 0.999 | S. cerevisiae deletion strains, locus YPR163C, strain tif3, stronger effect = lower value 0.986 | S. cerevisiae deletion strains, locus YPR167C, strain met16, stronger effect = lower value 0.991 | S. cerevisiae deletion strains, strain wtn01, stronger effect = lower value 0.972 | S. cerevisiae strains, strain wild type, stronger effect = lower value 1.02
